# Data as given in article PMC11006913.
# Legend:
# NKX3-2 [1] = target: NKX3-2 (Homo sapiens, UniProt P78367 192-278, P234S); experiment: PBM; 200 nM protein, PBS; settings: dsDNA, one strand shown
# NKX3-2 [2] = target: NKX3-2 (Homo sapiens, UniProt P78367 192-278); experiment: PBM; 200 nM protein, PBS; settings: dsDNA, one strand shown
# Sequence of NKX3-2 (Homo sapiens, UniProt P78367 192-278) (P78367 192-278): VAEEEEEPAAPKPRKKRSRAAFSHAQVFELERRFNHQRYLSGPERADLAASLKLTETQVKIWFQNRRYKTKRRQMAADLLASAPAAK
# Sequence of NKX3-2 (Homo sapiens, UniProt P78367 192-278, P234S) (P78367 192-278 P234S): as the sequence (P78367 192-278) above, with P43S counted along it
Sequence,binding signal (NKX3-2 [1]),binding signal (NKX3-2 [2])
ACGATCGA,"10.7 upbm affinity estimate (log intensity, higher = more binding, comparable within an allelic series)","10.7 upbm affinity estimate (log intensity, higher = more binding, comparable within an allelic series)"
GGCCTCAC,"10.5 upbm affinity estimate (log intensity, higher = more binding, comparable within an allelic series)","10.6 upbm affinity estimate (log intensity, higher = more binding, comparable within an allelic series)"
GAAGTGGC,"12.7 upbm affinity estimate (log intensity, higher = more binding, comparable within an allelic series)","12.8 upbm affinity estimate (log intensity, higher = more binding, comparable within an allelic series)"
GGTTGAAC,"10.6 upbm affinity estimate (log intensity, higher = more binding, comparable within an allelic series)","10.6 upbm affinity estimate (log intensity, higher = more binding, comparable within an allelic series)"
CCCCCAAA,"10.7 upbm affinity estimate (log intensity, higher = more binding, comparable within an allelic series)","10.7 upbm affinity estimate (log intensity, higher = more binding, comparable within an allelic series)"
AGAGAGGA,"11.5 upbm affinity estimate (log intensity, higher = more binding, comparable within an allelic series)","11.6 upbm affinity estimate (log intensity, higher = more binding, comparable within an allelic series)"
GAGACCGC,"10.7 upbm affinity estimate (log intensity, higher = more binding, comparable within an allelic series)","10.7 upbm affinity estimate (log intensity, higher = more binding, comparable within an allelic series)"
AAAGTGGA,"12.6 upbm affinity estimate (log intensity, higher = more binding, comparable within an allelic series)","12.6 upbm affinity estimate (log intensity, higher = more binding, comparable within an allelic series)"
CCACTCAG,"12.6 upbm affinity estimate (log intensity, higher = more binding, comparable within an allelic series)","12.7 upbm affinity estimate (log intensity, higher = more binding, comparable within an allelic series)"
CAGGTAGC,"10.7 upbm affinity estimate (log intensity, higher = more binding, comparable within an allelic series)","10.7 upbm affinity estimate (log intensity, higher = more binding, comparable within an allelic series)"
AAGTGCCA,"12.6 upbm affinity estimate (log intensity, higher = more binding, comparable within an allelic series)","12.8 upbm affinity estimate (log intensity, higher = more binding, comparable within an allelic series)"
ACCACTTC,"12.8 upbm affinity estimate (log intensity, higher = more binding, comparable within an allelic series)","12.8 upbm affinity estimate (log intensity, higher = more binding, comparable within an allelic series)"
CGACCTAG,"10.6 upbm affinity estimate (log intensity, higher = more binding, comparable within an allelic series)","10.6 upbm affinity estimate (log intensity, higher = more binding, comparable within an allelic series)"
ATGCCGAC,"10.6 upbm affinity estimate (log intensity, higher = more binding, comparable within an allelic series)","10.6 upbm affinity estimate (log intensity, higher = more binding, comparable within an allelic series)"
CACGGGCA,"10.5 upbm affinity estimate (log intensity, higher = more binding, comparable within an allelic series)","10.6 upbm affinity estimate (log intensity, higher = more binding, comparable within an allelic series)"
CCTGCCCG,"10.7 upbm affinity estimate (log intensity, higher = more binding, comparable within an allelic series)","10.7 upbm affinity estimate (log intensity, higher = more binding, comparable within an allelic series)"
CCCACGGG,"10.3 upbm affinity estimate (log intensity, higher = more binding, comparable within an allelic series)","10.3 upbm affinity estimate (log intensity, higher = more binding, comparable within an allelic series)"
GAGTACAC,"12.1 upbm affinity estimate (log intensity, higher = more binding, comparable within an allelic series)","12.2 upbm affinity estimate (log intensity, higher = more binding, comparable within an allelic series)"

Sequence,binding signal (NKX3-2 [1]),binding signal (NKX3-2 [2])
GCCGAGCC,"10.8 upbm affinity estimate (log intensity, higher = more binding, comparable within an allelic series)","10.7 upbm affinity estimate (log intensity, higher = more binding, comparable within an allelic series)"
AAGTGACG,"11.7 upbm affinity estimate (log intensity, higher = more binding, comparable within an allelic series)","11.9 upbm affinity estimate (log intensity, higher = more binding, comparable within an allelic series)"
GAGCTAGC,"10.7 upbm affinity estimate (log intensity, higher = more binding, comparable within an allelic series)","10.7 upbm affinity estimate (log intensity, higher = more binding, comparable within an allelic series)"
CCGCCGAA,"10.4 upbm affinity estimate (log intensity, higher = more binding, comparable within an allelic series)","10.4 upbm affinity estimate (log intensity, higher = more binding, comparable within an allelic series)"
CGGTGAGC,"10.6 upbm affinity estimate (log intensity, higher = more binding, comparable within an allelic series)","10.7 upbm affinity estimate (log intensity, higher = more binding, comparable within an allelic series)"
AGGTTGTG,"10.7 upbm affinity estimate (log intensity, higher = more binding, comparable within an allelic series)","10.7 upbm affinity estimate (log intensity, higher = more binding, comparable within an allelic series)"
GGTCAAAC,"10.5 upbm affinity estimate (log intensity, higher = more binding, comparable within an allelic series)","10.5 upbm affinity estimate (log intensity, higher = more binding, comparable within an allelic series)"
AGAAGAGG,"11.6 upbm affinity estimate (log intensity, higher = more binding, comparable within an allelic series)","11.7 upbm affinity estimate (log intensity, higher = more binding, comparable within an allelic series)"
CAAGGGTC,"11.7 upbm affinity estimate (log intensity, higher = more binding, comparable within an allelic series)","11.8 upbm affinity estimate (log intensity, higher = more binding, comparable within an allelic series)"
GAGGCAGC,"10.4 upbm affinity estimate (log intensity, higher = more binding, comparable within an allelic series)","10.4 upbm affinity estimate (log intensity, higher = more binding, comparable within an allelic series)"
GCACCCAA,"10.6 upbm affinity estimate (log intensity, higher = more binding, comparable within an allelic series)","10.6 upbm affinity estimate (log intensity, higher = more binding, comparable within an allelic series)"
ACGGGACG,"10.4 upbm affinity estimate (log intensity, higher = more binding, comparable within an allelic series)","10.4 upbm affinity estimate (log intensity, higher = more binding, comparable within an allelic series)"
GAGTAGAC,"11.6 upbm affinity estimate (log intensity, higher = more binding, comparable within an allelic series)","11.6 upbm affinity estimate (log intensity, higher = more binding, comparable within an allelic series)"
ACACACCG,"10.6 upbm affinity estimate (log intensity, higher = more binding, comparable within an allelic series)","10.6 upbm affinity estimate (log intensity, higher = more binding, comparable within an allelic series)"
CGCTGCGA,"10.5 upbm affinity estimate (log intensity, higher = more binding, comparable within an allelic series)","10.5 upbm affinity estimate (log intensity, higher = more binding, comparable within an allelic series)"
CGTGGGAA,"10.6 upbm affinity estimate (log intensity, higher = more binding, comparable within an allelic series)","10.6 upbm affinity estimate (log intensity, higher = more binding, comparable within an allelic series)"
CCCGAATC,"10.4 upbm affinity estimate (log intensity, higher = more binding, comparable within an allelic series)","10.4 upbm affinity estimate (log intensity, higher = more binding, comparable within an allelic series)"
